Reference: PubChem BioAssay (Tox21)
Records with an inconclusive call do not appear. The source made the active and inactive calls. Calls come from the whole dose curve; as a rule, active = well fitted curve in the direction sought with a large enough effect in the repeat runs; inconclusive = weak or mixed curves; inactive = no such curve, though single readings can be large; an effect the other way counts as inactive or inconclusive.

Columns and labels:
[1] = target: Nuclear receptor subfamily 1 group I member 2 (Homo sapiens) (UniProt O75469); test: Human pregnane X receptor (PXR) small molecule agonists, qHTS assay (AID 1346982); note: nearly all actives have a fitted effect of over 35% in size
Summary of the method: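 Compound-induced hPXR transactivation of a CYP3A4 luciferase reporter was scored in HepG2 PXR-Luc cells over 24 hr at 37 C, 5% CO2, by luminescence.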

[2] = target: Cytochrome P450 2D6 (Homo sapiens) (UniProt P10635); test: Cytochrome P450 Family 2 Subfamily D Member 6 (CYP2D6) small molecule antagonists: luciferase reporter qHTS assay (AID 1671196); note: nearly all actives have a fitted effect of over 50% in size; note: potency is the fitted concentration of half-maximal effect; for activity change, negative = inhibition: series mostly up to about 120 µM
Summary of the method: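 Each well received CYP2D6 with its proluciferin substrate and chemical, sat 10 min, then got NADPH regeneration solution for 1 h at room temperature. Luminescence in RLU served as the activity measure.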

[3] = target: Cytochrome P450 2C19 (Homo sapiens) (UniProt P33261); test: Cytochrome P450 Family 2 Subfamily C Member 19 (CYP2C19) small molecule antagonists: luciferase reporter qHTS assay (AID 1671197); note: nearly all actives have a fitted effect of over 65% in size; note: potency is the fitted concentration of half-maximal effect; for activity change, negative = inhibition: series mostly up to about 120 µM
Summary of the method: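 Enzyme-substrate mix with proluciferin substrate (P450-Glo CYP2C19 system) preincubated with compounds 10 min at room temperature; NADPH regeneration solution added, 37C for 1 h; detection reagent stops reaction, luminescence read after 20 min. Ketoconazole positive control.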

[4] = target: Cytochrome P450 2C9 (Homo sapiens) (UniProt P11712); test: Cytochrome P450 Family 2 Subfamily C Member 9 (CYP2C9) small molecule antagonists: luciferase reporter qHTS assay (AID 1671198); note: nearly all actives have a fitted effect of over 50% in size; note: potency is the fitted concentration of half-maximal effect; for activity change, negative = inhibition: series mostly up to about 120 µM
Summary of the method: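 Enzyme-substrate mix preincubated with compound 10 min at room temperature; reaction started with NADPH regeneration solution, 1 h 37C. Luminescent luciferin product read after 20 min detection reagent.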

[5] = target: Cytochrome P450 1A2 (Homo sapiens) (UniProt P05177); test: Cytochrome P450 Family 1 Subfamily A Member 2 (CYP1A2) small molecule antagonists: luciferase reporter qHTS assay (AID 1671199); note: nearly all actives have a fitted effect of over 50% in size; note: potency is the fitted concentration of half-maximal effect; for activity change, negative = inhibition: series mostly up to about 120 µM
Summary of the method: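 Enzymatic CYP1A2 assay, human, luminescent: 10 min compound–enzyme–substrate preincubation, 1 h NADPH-dependent turnover, 20 min detection step, room temperature throughout. Reduced light indicates lower CYP1A2 activity.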

[6] = target: Voltage-gated inwardly rectifying potassium channel KCNH2 (Homo sapiens) (UniProt Q12809); test: Human Ether-a-go-go-Related Gene (hERG) channel small molecule antagonists: fluorescence cell-based qHTS assay (AID 1671200); note: nearly all actives have a fitted effect of over 50% in size; note: potency is the fitted concentration of half-maximal effect;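 for activity change, negative = inhibition: hERG-expressing U2OS cells given a thallium stimulus after FluxOR II dye loading; series mostly up to about 77 µM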
Summary of the method: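 hERG-U2OS cells plated overnight at 37 C, loaded with FluxOR II dye 1 h at RT in dark; after 10 min, thallium stimulus added. Fluorescence (480/540 nm) read kinetically for 2 min at 1 s intervals.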

[7] = target: Cytochrome P450 3A4 (Homo sapiens) (UniProt P08684); test: Cytochrome P450 Family 3 Subfamily A Member 4 (CYP3A4) small molecule antagonists: luciferase reporter qHTS assay (AID 1671201); note: nearly all actives have a fitted effect of over 50% in size; note: potency is the fitted concentration of half-maximal effect; for activity change, negative = inhibition: series mostly up to about 120 µM
Summary of the method: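 P450-Glo CYP3A4 luminescent assay: compounds preincubated 10 min at room temperature with enzyme and proluciferin substrate, NADPH regeneration added, 1 h room-temperature reaction, stopped with luciferin detection reagent; luminescence read after 20 min. Ketoconazole positive control.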
% is set by controls: 0 for no effect and ±100 for the full control effect.

Cytochrome P450 3A4 (Homo sapiens), sequence (P08684 whole entry, looked up): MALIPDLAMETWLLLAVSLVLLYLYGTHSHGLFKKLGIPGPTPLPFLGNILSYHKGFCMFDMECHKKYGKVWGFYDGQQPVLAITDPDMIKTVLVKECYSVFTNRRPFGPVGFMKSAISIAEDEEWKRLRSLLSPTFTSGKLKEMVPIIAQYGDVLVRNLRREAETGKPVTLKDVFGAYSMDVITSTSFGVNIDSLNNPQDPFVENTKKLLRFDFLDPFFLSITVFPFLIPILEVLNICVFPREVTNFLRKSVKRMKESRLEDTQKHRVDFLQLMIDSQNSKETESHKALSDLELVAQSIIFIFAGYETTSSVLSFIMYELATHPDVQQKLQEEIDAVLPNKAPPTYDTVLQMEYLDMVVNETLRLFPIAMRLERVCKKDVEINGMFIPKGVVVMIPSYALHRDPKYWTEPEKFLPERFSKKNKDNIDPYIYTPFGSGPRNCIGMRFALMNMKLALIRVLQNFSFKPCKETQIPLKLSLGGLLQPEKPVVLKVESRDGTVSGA
Cytochrome P450 1A2 (Homo sapiens), sequence (P05177 whole entry, looked up): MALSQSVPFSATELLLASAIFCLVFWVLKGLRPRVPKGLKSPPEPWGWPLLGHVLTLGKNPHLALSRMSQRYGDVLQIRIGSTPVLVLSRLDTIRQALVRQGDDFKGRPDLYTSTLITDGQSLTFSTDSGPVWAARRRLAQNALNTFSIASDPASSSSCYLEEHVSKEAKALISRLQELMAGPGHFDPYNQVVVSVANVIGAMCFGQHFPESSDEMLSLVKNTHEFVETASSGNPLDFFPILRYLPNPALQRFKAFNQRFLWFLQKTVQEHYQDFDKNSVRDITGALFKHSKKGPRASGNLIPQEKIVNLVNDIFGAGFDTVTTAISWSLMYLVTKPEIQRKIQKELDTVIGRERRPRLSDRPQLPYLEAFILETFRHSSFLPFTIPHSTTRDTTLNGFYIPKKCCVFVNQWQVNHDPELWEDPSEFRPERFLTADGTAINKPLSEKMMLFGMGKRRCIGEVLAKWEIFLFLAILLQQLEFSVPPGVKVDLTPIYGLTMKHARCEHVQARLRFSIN
Cytochrome P450 2C19 (Homo sapiens), sequence (P33261 whole entry, looked up): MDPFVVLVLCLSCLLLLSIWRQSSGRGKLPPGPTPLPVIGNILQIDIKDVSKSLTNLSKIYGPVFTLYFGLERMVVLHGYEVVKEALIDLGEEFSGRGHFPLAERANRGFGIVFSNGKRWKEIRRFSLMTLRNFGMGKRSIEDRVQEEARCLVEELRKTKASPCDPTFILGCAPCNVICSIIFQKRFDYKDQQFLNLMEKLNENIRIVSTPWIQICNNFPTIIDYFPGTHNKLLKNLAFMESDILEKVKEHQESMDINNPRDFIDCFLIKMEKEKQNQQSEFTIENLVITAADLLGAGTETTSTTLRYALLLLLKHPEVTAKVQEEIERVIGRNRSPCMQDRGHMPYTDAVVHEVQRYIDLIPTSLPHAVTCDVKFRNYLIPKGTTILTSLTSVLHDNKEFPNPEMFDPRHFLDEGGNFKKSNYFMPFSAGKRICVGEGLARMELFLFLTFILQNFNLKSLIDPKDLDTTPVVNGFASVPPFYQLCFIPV
Cytochrome P450 2D6 (Homo sapiens), sequence (P10635 whole entry, looked up): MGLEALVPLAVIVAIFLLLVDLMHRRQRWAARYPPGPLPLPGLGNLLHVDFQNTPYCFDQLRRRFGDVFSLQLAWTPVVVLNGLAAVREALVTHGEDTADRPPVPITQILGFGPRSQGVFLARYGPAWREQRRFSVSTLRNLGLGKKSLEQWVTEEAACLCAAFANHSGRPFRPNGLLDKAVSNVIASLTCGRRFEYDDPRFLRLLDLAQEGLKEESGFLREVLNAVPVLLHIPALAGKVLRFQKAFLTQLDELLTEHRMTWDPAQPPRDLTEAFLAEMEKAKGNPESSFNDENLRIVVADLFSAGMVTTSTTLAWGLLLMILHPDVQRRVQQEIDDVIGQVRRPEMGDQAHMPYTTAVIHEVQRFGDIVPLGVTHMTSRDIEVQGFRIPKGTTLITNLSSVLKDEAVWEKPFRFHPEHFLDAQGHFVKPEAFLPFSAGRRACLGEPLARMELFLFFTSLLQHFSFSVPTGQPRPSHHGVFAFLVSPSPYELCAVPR
Cytochrome P450 2C9 (Homo sapiens), sequence (P11712 whole entry, looked up): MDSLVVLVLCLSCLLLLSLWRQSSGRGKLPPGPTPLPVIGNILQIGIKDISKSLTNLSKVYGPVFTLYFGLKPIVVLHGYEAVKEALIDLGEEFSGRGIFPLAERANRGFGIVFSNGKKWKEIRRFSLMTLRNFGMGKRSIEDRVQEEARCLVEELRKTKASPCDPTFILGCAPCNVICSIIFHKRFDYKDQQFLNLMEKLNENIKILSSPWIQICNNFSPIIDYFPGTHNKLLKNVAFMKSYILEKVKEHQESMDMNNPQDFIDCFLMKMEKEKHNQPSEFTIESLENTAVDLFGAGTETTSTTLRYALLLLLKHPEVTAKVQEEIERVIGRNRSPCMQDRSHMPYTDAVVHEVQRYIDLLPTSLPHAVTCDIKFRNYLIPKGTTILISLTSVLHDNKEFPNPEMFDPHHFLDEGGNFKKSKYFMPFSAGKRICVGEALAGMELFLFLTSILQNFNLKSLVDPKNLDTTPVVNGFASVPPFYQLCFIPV
Voltage-gated inwardly rectifying potassium channel KCNH2 (Homo sapiens), sequence (Q12809 whole entry, looked up): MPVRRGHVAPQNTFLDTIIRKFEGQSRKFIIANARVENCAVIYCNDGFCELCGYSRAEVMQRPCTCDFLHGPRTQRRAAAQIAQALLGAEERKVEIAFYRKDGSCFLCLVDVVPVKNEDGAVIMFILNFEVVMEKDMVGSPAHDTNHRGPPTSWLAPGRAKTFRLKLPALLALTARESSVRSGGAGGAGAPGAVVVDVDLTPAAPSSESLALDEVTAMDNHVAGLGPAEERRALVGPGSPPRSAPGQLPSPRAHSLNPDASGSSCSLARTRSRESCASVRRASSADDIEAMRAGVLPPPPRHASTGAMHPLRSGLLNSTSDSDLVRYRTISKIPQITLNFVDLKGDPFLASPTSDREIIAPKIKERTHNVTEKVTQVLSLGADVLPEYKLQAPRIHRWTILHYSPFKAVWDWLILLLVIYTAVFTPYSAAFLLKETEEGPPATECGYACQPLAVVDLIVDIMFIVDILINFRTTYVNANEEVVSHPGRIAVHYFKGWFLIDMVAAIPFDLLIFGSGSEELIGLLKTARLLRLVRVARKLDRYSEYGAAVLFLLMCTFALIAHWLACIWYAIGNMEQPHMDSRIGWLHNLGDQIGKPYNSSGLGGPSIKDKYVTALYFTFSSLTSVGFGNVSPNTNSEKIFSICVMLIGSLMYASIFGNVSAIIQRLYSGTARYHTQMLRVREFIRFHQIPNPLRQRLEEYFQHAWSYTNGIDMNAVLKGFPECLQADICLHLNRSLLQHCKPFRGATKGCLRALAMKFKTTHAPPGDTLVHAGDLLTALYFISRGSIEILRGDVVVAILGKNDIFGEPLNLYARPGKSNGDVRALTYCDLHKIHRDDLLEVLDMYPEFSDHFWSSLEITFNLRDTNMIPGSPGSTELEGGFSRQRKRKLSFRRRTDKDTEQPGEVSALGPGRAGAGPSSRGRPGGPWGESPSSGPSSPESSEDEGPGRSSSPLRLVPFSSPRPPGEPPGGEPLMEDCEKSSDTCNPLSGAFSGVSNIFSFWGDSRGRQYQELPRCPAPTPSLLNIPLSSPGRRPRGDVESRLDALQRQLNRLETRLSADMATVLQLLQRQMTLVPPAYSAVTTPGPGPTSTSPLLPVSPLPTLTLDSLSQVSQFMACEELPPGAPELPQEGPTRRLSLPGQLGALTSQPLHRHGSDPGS
Nuclear receptor subfamily 1 group I member 2 (Homo sapiens), sequence (O75469 whole entry, looked up): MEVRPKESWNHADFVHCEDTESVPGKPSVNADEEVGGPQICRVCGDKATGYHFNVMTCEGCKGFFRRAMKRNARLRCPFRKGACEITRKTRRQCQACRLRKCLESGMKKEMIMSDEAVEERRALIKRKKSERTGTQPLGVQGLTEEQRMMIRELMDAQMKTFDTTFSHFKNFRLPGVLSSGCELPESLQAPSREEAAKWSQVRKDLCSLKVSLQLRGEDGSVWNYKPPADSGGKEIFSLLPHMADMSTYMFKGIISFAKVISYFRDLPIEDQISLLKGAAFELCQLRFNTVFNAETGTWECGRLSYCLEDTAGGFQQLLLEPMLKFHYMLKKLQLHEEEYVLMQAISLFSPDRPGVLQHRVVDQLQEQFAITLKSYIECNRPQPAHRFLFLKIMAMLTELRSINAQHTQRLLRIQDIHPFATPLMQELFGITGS

C=C[Si](C)(C)O[Si](C)(C)C=C
inactive: Potency [1] | Potency [2] | Potency [3] | Potency [4] | Potency [5] | Potency [6] | Potency [7]

CCOC(=O)OCC/C(SC(=O)OCC)=C(\C)N(C=O)Cc1cnc(C)nc1N
active: Potency [2] 2.45 µM
inactive: Potency [1] | Potency [3] | Potency [4] | Potency [5] | Potency [6]

C=C(C)C(=O)OC1CC(C)CC(C)(C)C1 (stereo not drawn)
active: Potency [5] 31.7 µM
inactive: Potency [1] | Potency [2] | Potency [3] | Potency [4] | Potency [6] | Potency [7]

CC(=O)c1ccc2c(c1)CCCC2
inactive: Potency [1] | Potency [2] | Potency [4] | Potency [6] | Potency [7]
active: Potency [3] 79.6 µM | Potency [5] 35.6 µM

CO/N=C(/C(=O)N[C@@H]1C(=O)N2C(C(=O)O)=C(Cn3nnc(C)n3)CS[C@H]12)c1csc(N)n1
inactive: Potency [1] | Potency [2] | Potency [3] | Potency [4] | Potency [5] | Potency [6] | Potency [7]

CC(C)COC(=O)CC(C(=O)OCC(C)C)S(=O)(=O)O (stereo not drawn)
active: Potency [4] 31.7 µM
inactive: Potency [1] | Potency [2] | Potency [3] | Potency [5] | Potency [6] | Potency [7]

Nc1c(NC/C=C\COc2cc(CN3CCCCC3)ccn2)c(=O)c1=O
inactive: activation [1] -1.56% [at 19 µM] | activity change, negative = inhibition [3] -27.3% [at 23.6 µM] | activity change, negative = inhibition [4] -15.9% [at 23.6 µM] | activity change, negative = inhibition [5] 11.8% [at 23.6 µM] | activity change, negative = inhibition [6] 0.241% [at 15.8 µM]
active: Potency [2] 12 µM | Potency [7] 6.74 µM

CCCCCC1Nc2cc(C(F)(F)F)c(S(N)(=O)=O)cc2S(=O)(=O)N1 (stereo not drawn)
active: Potency [2] 13.8 µM | Potency [4] 1.55 µM | Potency [6] 23.9 µM
inactive: Potency [1] | Potency [3] | Potency [5]

CCCCCCCCCCCCCC(=O)OC
inactive: Potency [1] | Potency [2] | Potency [3] | Potency [4] | Potency [5] | Potency [6]

Cc1cc(C)cc([N+](=O)[O-])c1
inactive: Potency [1] | Potency [2] | Potency [3] | Potency [4] | Potency [5] | Potency [6]

O=C(O)C(=O)Nc1cccc(-c2nn[nH]n2)c1
inactive: Potency [1] | Potency [2] | Potency [3] | Potency [4] | Potency [5] | Potency [6] | Potency [7]

CCCCC(=O)N(C)C
inactive: Potency [1] | Potency [2] | Potency [3] | Potency [4] | Potency [5] | Potency [6] | Potency [7]

FC(F)(F)/C(=N\OCC1OCCO1)c1ccc(Cl)cc1
inactive: Potency [1] | Potency [2] | Potency [6] | Potency [7]
active: Potency [3] 1.59 µM | Potency [4] 31.7 µM | Potency [5] 2.24 µM

O=C1OC(=O)c2cc(Oc3ccc4c(c3)C(=O)OC4=O)ccc21
inactive: Potency [1] | Potency [2] | Potency [3] | Potency [4] | Potency [5] | Potency [6] | Potency [7]

Nc1cc(Cl)cc(S(=O)(=O)O)c1O
active: Potency [3] 41 µM | Potency [4] 20.6 µM
inactive: Potency [1] | Potency [2] | Potency [5] | Potency [6]

COC(=O)CCC(=O)O
inactive: Potency [1] | Potency [2] | Potency [3] | Potency [4] | Potency [5] | Potency [6]

CCCCCCCCCCCCC
inactive: Potency [1] | Potency [2] | Potency [3] | Potency [4] | Potency [5] | Potency [6] | Potency [7]

CCc1nccnc1C
inactive: Potency [1] | Potency [2] | Potency [3] | Potency [4] | Potency [5] | Potency [6]

CCCCCCCCCCCCOC(C)=O
inactive: Potency [1] | Potency [2] | Potency [3] | Potency [4] | Potency [5] | Potency [6] | Potency [7]

CC(=O)OCC(=O)[C@@]1(O)[C@H](OC(C)=O)C[C@H]2[C@@H]3CCC4=CC(=O)C=C[C@]4(C)[C@@]3(F)[C@@H](O)C[C@@]21C
inactive: Potency [1] | Potency [2] | Potency [3] | Potency [4] | Potency [5] | Potency [6]

CO[Si](CCCCl)(OC)OC
active: Potency [2] 31.2 µM | Potency [3] 39.3 µM | Potency [4] 39.3 µM | Potency [7] 3.51 µM
inactive: Potency [1] | Potency [5] | Potency [6]

O=[Si]=O
inactive: Potency [1] | Potency [2] | Potency [3] | Potency [4] | Potency [5] | Potency [6]

CC(C)COC(=O)CCCCC(=O)OCC(C)C
inactive: Potency [1] | Potency [2] | Potency [3] | Potency [6] | Potency [7]
active: Potency [4] 22.4 µM | Potency [5] 39.9 µM

CCCCCCCC[Si](OCC)(OCC)OCC
inactive: Potency [1] | Potency [2] | Potency [3] | Potency [4] | Potency [5] | Potency [6]

CCN1CN(CC)CN(CC)C1
inactive: Potency [1] | Potency [2] | Potency [3] | Potency [4] | Potency [5] | Potency [6]

C=C[C@@H](C)CCC=C(C)C
active: Potency [5] 39.9 µM
inactive: Potency [1] | Potency [2] | Potency [3] | Potency [4] | Potency [6] | Potency [7]

CC1(N)CCC(C(C)(C)N)CC1 (stereo not drawn)
inactive: Potency [1] | Potency [3] | Potency [4] | Potency [5] | Potency [6] | Potency [7]
active: Potency [2] 20 µM
